In ChEMBL document CHEMBL4513146, “CO-ADD screening of Karazin Kharkiv National University (Ukraine) compounds” one finds Inhibition data, which are given here for 40 compounds.

Each structure is given as a SMILES string. Results with a measured potency or affinity are listed apart.

One experiment deals with Klebsiella pneumoniae. The following applies: Concentration 32 ug.mL-1;; ASSAY_TEST Inhibition of Bacterial Growth; detection method Absorption (OD600); MEDIA CAMHB; plate type 384well; NBS; CORNING #3640; time 18 hr.
Regarding `O=C(CSc1nnc2c3cc(-c4ccc(F)cc4)nn3ccn12)NCc1ccccc1`, the Inhibition – broadly, the relative decrease from the control value, in per cent – was determined as 0.49%.

In the case of `CCOc1ccc(-n2ccn3c(SCC(=O)NCc4ccccc4Cl)nnc3c2=O)cc1`, the Inhibition is reported as 10.62%.

With `CCc1ccc(N(Cc2ccccc2C)S(=O)(=O)c2cccn3c(CC)nnc23)cc1`, the Inhibition came out at 6.17%.

`O=C(Cn1nc2c(SC3CCCCC3)nccn2c1=O)Nc1ccc(F)c(Cl)c1`: the Inhibition was found to be 0.9%.

For `Cc1ccc(N(Cc2ccccc2)S(=O)(=O)c2ccc3nncn3c2)cc1F`, the Inhibition worked out at 4.64%.

In the case of `COc1cc(OC)c(NC(=O)Cn2nc3c(Sc4cccc(C)c4)nccn3c2=O)cc1Cl`, the Inhibition was found to be 10.68%.

With `Cc1cccc(N(C)C(=O)Cn2nc3cc(C)nc(Nc4ccc(C)c(F)c4)n3c2=O)c1`, the Inhibition amounted to 20.18%.

Take `Cc1cccc(C)c1NC(=O)CSc1nc2ccccc2n2c(C)nnc12`: the Inhibition is 9.22%.

As for `COc1ccc(N2CCN(C(=O)Cn3nc4c(Sc5cccc(C)c5)nccn4c3=O)CC2)cc1`, the Inhibition is -3.27%.

For `O=C(Cn1nc2c(SCc3ccccc3)nccn2c1=O)NC1CCCCC1`, the Inhibition turned out to be 7.95%.

As for `CCc1ccc(Cn2c(=O)c3sccc3n3c(SCc4cccc(C(F)(F)F)c4)nnc23)cc1`, the Inhibition amounted to 8.34%.

With `COC(=O)c1sccc1NC(=O)Cn1nc2c(Oc3ccccc3)nc3ccccc3n2c1=O`, the Inhibition worked out at 10.72%.

On to `Cc1ccc(C)c(NC(=O)Cn2nc3ccc(-c4ccc(C)c(C)c4)nn3c2=O)c1`, for which the Inhibition is reported as -9.48%.

For `COc1ccc(-n2ccn3c(=O)n(Cc4ccccc4Cl)nc3c2=O)cc1Cl`, the Inhibition was 3.5%.

In the case of `COC(=O)c1ccc(NC(=O)Cn2nc3ccc(S(=O)(=O)c4ccccc4)nn3c2=O)cc1`, the Inhibition is given as 3.88%.

Consider `COc1ccc(NC(=O)CSc2nnc3c(=O)n(-c4ccccc4)ccn23)cc1`, for which the Inhibition is 0.2%.

In the case of `COc1ccc(NC(=O)Cn2nc3nc(Nc4ccc(F)cc4)ccn3c2=O)cc1F`, the Inhibition stood at 11.34%.

Regarding `CCc1nnc2ccc(S(=O)(=O)N(Cc3ccc(OC)c(F)c3)c3ccccc3)cn12`, the Inhibition was -3.43%.

With `COc1ccc(CN(c2ccc(F)cc2)S(=O)(=O)c2cccn3cnnc23)cc1F`, the Inhibition is listed as 9.98%.

`Cc1ccc(Cl)cc1NC(=O)Cn1nc2c3c4c(sc3ncn2c1=O)CCCCC4`: the Inhibition is 13.99%.

Turning to `COc1ccccc1CNC(=O)CSc1nnc2c3cc(-c4ccc(C)cc4)nn3ccn12`, the Inhibition is given as -1.35%.

Regarding `COc1ccc(NC(=O)Cn2nc3ccc(SCc4ccc(Cl)cc4)nn3c2=O)cc1Cl`, the Inhibition is recorded as -2.5%.

Take `O=C(Cn1nc2ccc(Sc3cccc(F)c3)nn2c1=O)Nc1ccc2c(c1)OCCO2`: the Inhibition amounted to 12.38%.

On to `Cc1ccc(CNC(=O)CSc2nnc3c(=O)n(-c4ccccc4)ccn23)cc1`, for which the Inhibition is 13.24%.

For the compound `Cc1cc(C)c(NC(=O)Cn2nc3ccc(SC(C)(C)C)nn3c2=O)c(C)c1`, the Inhibition worked out at 14.36%.

The next experiment deals with Candida albicans. The note with it: Concentration 32 ug.mL-1; ASSAY_TEST Inhibition of Fungal Growth; detection method Absorption (OD530).
Turning to `O=C(Cn1nc2c(N3CCOCC3)nccn2c1=O)NCc1ccc(F)cc1`, the Inhibition amounted to 2.87%.

As to `O=C(Cn1nc2c(Sc3cccc(F)c3)nccn2c1=O)Nc1ccc(Br)cc1`, the Inhibition is on record as 1.59%.

For `COc1ccccc1CNC(=O)Cn1nc2c(SCc3ccc(Cl)cc3)nccn2c1=O`, the Inhibition was 2.3%.

As to `CCOC(=O)c1ccccc1NC(=O)Cn1nc2c(Oc3ccc(C)cc3)nccn2c1=O`, the Inhibition came out at 4.6%.

`CC(C)n1c(=O)c2ccc(C(=O)NC3CCCC3)cc2n2c(=O)n(Cc3cccc(C(F)(F)F)c3)nc12`: the Inhibition is 1.19%.

With `C=Cc1ccc(CN(c2ccc(C(C)C)cc2)S(=O)(=O)c2cccn3cnnc23)cc1`, the Inhibition stood at 3.5%.

Consider `Cc1ccc(C)c(Cn2nc3n(CC(C)C)c(=O)c4sccc4n3c2=O)c1`, for which the Inhibition is given as -1.65%.

Regarding `CCOc1ccc(-n2ccn3c(SCC(=O)c4ccc(C)cc4C)nnc3c2=O)cc1`, the Inhibition came out at 2.76%.

On to `Cc1cccc(C)c1NC(=O)CSc1nnc2c3cc(-c4ccccc4)nn3ccn12`, for which the Inhibition was -0.49%.

Turning to `Cc1cccc(NC(=O)Cn2nc3ccc(-c4ccc(C)c(C)c4)nn3c2=O)c1`, the Inhibition is -1.03%.

Regarding `Cc1ccc(NC(=O)Cn2nc3ccc(SC4CCCCC4)nn3c2=O)cc1`, the Inhibition is given as 2.85%.

Consider `Cc1cc(C)cc(N(Cc2ccccc2F)S(=O)(=O)c2cccn3c(C)nnc23)c1`, for which the Inhibition came out at 1.9%.

With `Cc1nnc2ccc(S(=O)(=O)N(Cc3ccccc3F)c3cccc(Cl)c3)cn12`, the Inhibition is given as -0.66%.

As for `Cc1ccc(Sc2ccc3nn(CC(=O)Nc4ccc(Br)c(C)c4)c(=O)n3n2)cc1`, the Inhibition amounted to 11.69%.

Take `COc1ccc(Cl)cc1NC(=O)Cn1nc2c(Sc3ccc(C)cc3C)nccn2c1=O`: the Inhibition stood at 2.63%.

For the compound `O=C(CSc1nnc2c3cc(-c4ccc(F)cc4)nn3ccn12)NCc1ccccc1`, the Inhibition is listed as 0.97%.

Take `CCOc1ccc(-n2ccn3c(SCC(=O)NCc4ccccc4Cl)nnc3c2=O)cc1`: the Inhibition stood at 2.57%.

For the compound `CCc1ccc(N(Cc2ccccc2C)S(=O)(=O)c2cccn3c(CC)nnc23)cc1`, the Inhibition is 4.38%.

As for `O=C(Cn1nc2c(SC3CCCCC3)nccn2c1=O)Nc1ccc(F)c(Cl)c1`, the Inhibition was determined as 5.93%.

For `Cc1ccc(N(Cc2ccccc2)S(=O)(=O)c2ccc3nncn3c2)cc1F`, the Inhibition is recorded as 0.48%.

For the compound `COc1cc(OC)c(NC(=O)Cn2nc3c(Sc4cccc(C)c4)nccn3c2=O)cc1Cl`, the Inhibition is on record as 47.09%.

As to `Cc1cccc(N(C)C(=O)Cn2nc3cc(C)nc(Nc4ccc(C)c(F)c4)n3c2=O)c1`, the Inhibition is 4.24%.

In the case of `Cc1cccc(C)c1NC(=O)CSc1nc2ccccc2n2c(C)nnc12`, the Inhibition is recorded as 0.67%.

As to `COc1ccc(N2CCN(C(=O)Cn3nc4c(Sc5cccc(C)c5)nccn4c3=O)CC2)cc1`, the Inhibition worked out at 1.08%.

`O=C(Cn1nc2c(SCc3ccccc3)nccn2c1=O)NC1CCCCC1`: the Inhibition turned out to be 4.49%.

As for `CCc1ccc(Cn2c(=O)c3sccc3n3c(SCc4cccc(C(F)(F)F)c4)nnc23)cc1`, the Inhibition is 1.88%.

As to `COC(=O)c1sccc1NC(=O)Cn1nc2c(Oc3ccccc3)nc3ccccc3n2c1=O`, the Inhibition was 1.3%.

Take `Cc1ccc(C)c(NC(=O)Cn2nc3ccc(-c4ccc(C)c(C)c4)nn3c2=O)c1`: the Inhibition turned out to be 0.94%.

`COc1ccc(-n2ccn3c(=O)n(Cc4ccccc4Cl)nc3c2=O)cc1Cl`: the Inhibition amounted to 1.04%.

As for `COC(=O)c1ccc(NC(=O)Cn2nc3ccc(S(=O)(=O)c4ccccc4)nn3c2=O)cc1`, the Inhibition amounted to 1.43%.

Turning to `COc1ccc(NC(=O)CSc2nnc3c(=O)n(-c4ccccc4)ccn23)cc1`, the Inhibition is listed as 2.88%.

As for `COc1ccc(NC(=O)Cn2nc3nc(Nc4ccc(F)cc4)ccn3c2=O)cc1F`, the Inhibition is listed as 0.24%.

For the compound `CCc1nnc2ccc(S(=O)(=O)N(Cc3ccc(OC)c(F)c3)c3ccccc3)cn12`, the Inhibition is recorded as -0.62%.

Consider `COc1ccc(CN(c2ccc(F)cc2)S(=O)(=O)c2cccn3cnnc23)cc1F`, for which the Inhibition is 3.76%.

`Cc1ccc(Cl)cc1NC(=O)Cn1nc2c3c4c(sc3ncn2c1=O)CCCCC4`: the Inhibition came to 1.16%.

For the compound `COc1ccccc1CNC(=O)CSc1nnc2c3cc(-c4ccc(C)cc4)nn3ccn12`, the Inhibition was -1.83%.

For the compound `COc1ccc(NC(=O)Cn2nc3ccc(SCc4ccc(Cl)cc4)nn3c2=O)cc1Cl`, the Inhibition stood at 38.9%.

On to `O=C(Cn1nc2ccc(Sc3cccc(F)c3)nn2c1=O)Nc1ccc2c(c1)OCCO2`, for which the Inhibition is listed as -0.05%.

Regarding `Cc1ccc(CNC(=O)CSc2nnc3c(=O)n(-c4ccccc4)ccn23)cc1`, the Inhibition was 3.44%.

Take `Cc1cc(C)c(NC(=O)Cn2nc3ccc(SC(C)(C)C)nn3c2=O)c(C)c1`: the Inhibition is listed as 2.38%.
